# Inconclusive results are not listed. Values without a mark were called inactive. Calls follow the shape of the dose curve; as a rule, active = well fitted cell-killing curve with a large enough effect in the repeat runs; inconclusive = weak or mixed curves, or effect the other way; inactive = no such curve, though single readings can be large or run the other way.
# Test: qHTS assay to identify small molecule agonists of the RXR signaling pathway - cell viability counter screen (AID 1159529); also: nearly all actives have a fitted effect of over 50% in size
# Settings: RXR-alpha-bla HEK293T viability, CellTiter-Glo, 16 h; series mostly up to 76.8 µM; activity change, negative = cytotoxicity: at the top concentration
# Text: National Center for Advancing Translational Sciences [NCATS]
# NIH Chemical Genomics Center [NCGC]
# U.S. Environmental Protection Agency [EPA]
# National Institutes of Environmental Health Sciences [NIEHS]
# National Toxicology Program [NTP]
# U.S. Food and Drug Administration [FDA]
# The Retinoid X receptor (RXR), a nuclear hormone receptor expressed in liver, spleen, placenta, epidermis, central nervous system. These receptors are able to form homo and heterodimers with other nuclear receptors and due to this heterodimerizing ability, RXR functions as master regulators producing diverse physiological effects. Three subtypes of RXR exist; alpha, beta and gamma. Retinoid X receptor alpha (RXR-alpha) has potential roles in metabolic signaling pathways, skin alopecia, dermal cysts, cardiac development, insulin sensitization etc. Therefore screening environmental chemicals on RXR-alpha signaling can be used for the studies focused on such therapeutic applications. For quantification of RXR-alpha ligands signaling, GeneBLAzer RXR alpha-UAS-bla HEK 293T (Life Technologies, Carlsbad, CA) cells containing a beta-lactamase reporter-gene under control of Retinoid X receptor-alpha response element were used to screen Tox21 10K library. The cytotoxicity of the Tox21 compound library against the RXR-alpha HEK 293T cell line was tested in parallel by measuring cell viability using CellTiter-Glo assay (Promega Corporation, Madison, WI) in the same wells.
# Tox21 Assay Protocol Summary:
# RXR-alpha HEK 293T cells were dispensed at 2,000 cells/6 uL of assay medium containing 2% charcoal-stripped FBS using a Multidrop Combi (ThermoFisher Scientific, Waltham, MA) dispenser. The assay was performed in black wall/clear-bottom 1536-well plates (Greiner Bio-One North America Inc. Monroe, NC). Tetraoctyl ammonium bromide was used as a positive control in the cytotoxicity screen. After the assay plates were incubated at 37 C and 5% CO2 for 5 hr, 23 nL of compounds dissolved in DMSO, positive control or DMSO only were transferred to the assay plate by a Pintool station (Kalypsys, San Diego, CA). The assay plates were incubated at 37 C and 5% CO2 for 16 hr. One uL of LiveBLAzer B/G FRET substrate (Life Technologies) was added using a Flying Reagent Dispenser (FRD) (Aurora Discovery, San Diego, CA) and the plates were incubated at room temperature for 2 hr. Fluorescence intensity (405 nm excitation, 460/530 nm emission) was measured using an Envision plate reader (PerkinElmer, Shelton, CT). For cytotoxicity, 4 uL/well of CellTiter-Glo reagent was added into the assay plates using an FRD. After 30 min incubation at room temperature, the luminescence intensity was measured using a ViewLux plate reader (PerkinElmer).
# % is scaled to controls: 0 for no effect and ±100 for the full control effect.
row,Structure (SMILES),"activity change, negative = cytotoxicity"
1,CNC(=O)N(C)c1nc2ccccc2s1,-2.72%
2,CN1C[C@@H](NS(=O)(=O)N(C)C)C[C@@H]2c3cccc4c3c(cn4C)C[C@H]21,4.67% [at 35.3 µM]
3,CC(C(=O)c1ccccc1)N(C)C (stereo not given),9.08% [at 35.3 µM]
4,CNNC,0.595%
5,COc1cc(OC)nc(NC(=O)NS(=O)(=O)c2ncccc2OCC(F)(F)F)n1,2.51%
6,COC(=O)c1ccccc1S(=O)(=O)NC(=O)N(C)c1nc(C)nc(OC)n1,-1.71%
7,CCCCc1c(C)nc(NCC)[nH]c1=O,-2.03%
8,O=c1oc2ccccc2c(O)c1C1CCCc2ccccc21 (stereo not given),-14.1%
9,COc1ccc(C(=O)N2CCCC2=O)cc1,18.6% [at 35.3 µM]
10,CCOP(=O)(OCC)OP(=O)(OCC)OCC,-5.12%
11,N#CCNCC#N,3.36%
12,O=[N+]([O-])c1cccc2cccnc12,-0.971%
13,CC(C)CC(N(C)C)C1(c2ccc(Cl)cc2)CCC1 (stereo not given),-9.52% [at 35.3 µM]
14,CCC1(c2ccccc2)C(=O)N=C(O)NC1=O (stereo not given),-6.37%
15,COP(N)(=S)Oc1ccccc1C(=O)OC(C)C (stereo not given),1.13%
16,CCOP(=S)(OCC)Oc1cc(-c2ccccc2)on1,-9.92%
17,CNC(=O)Oc1c(C(C)(C)C)cc(C)cc1C(C)(C)C,0.671%
18,ClC(Cl)C(Cl)Cl,20.2%
19,COC(=O)C(C)Oc1ccc(Oc2ccc(Cl)cc2Cl)cc1 (stereo not given),-1.73%
20,C[C@]12CC[C@H]3[C@@H](CCC4=CC(=O)CC[C@@]43C)[C@@H]1CC[C@@H]2C(=O)O,-3.31% [at 35.3 µM]

row,Structure (SMILES),"activity change, negative = cytotoxicity"
1,O=C(NCO)NCO,1.5%
2,CS(=O)(=O)c1cc(C(F)(F)F)ccc1C(=O)c1cnoc1C1CC1,2.57%
3,CC(CCc1ccccc1)NC(C)C(O)c1ccc(O)cc1 (stereo not given),2.36% [at 35.3 µM]
4,C[N+](=O)[O-],2.05%
5,CCOC(=O)N(C)C(=O)CSP(=S)(OCC)OCC,4.21%
6,CCC(=O)c1ccccc1,8.25%
7,NC(=O)c1cc([N+](=O)[O-])cc([N+](=O)[O-])c1,-0.741% [at 35.3 µM]
8,O=[N+]([O-])c1ccc(CBr)cc1,1.29%
9,CC(=O)CCc1ccc2c(c1)OCO2,-4.06%
10,CCOP(=S)(OCC)Oc1ncn(-c2ccccc2)n1,-15.3%
11,COP(=S)(OC)Oc1ccc(S(N)(=O)=O)cc1,2.71% [at 35.3 µM]
12,c1cc2c(c(N3CCNCC3)c1)OCCO2,-7.2% [at 35.3 µM]
13,CN1CCC(O)(c2ccc(F)cc2)C(C(=O)c2ccc(F)cc2)C1 (stereo not given),5.58% [at 35.3 µM]
14,O=[N+]([O-])c1cc(Cl)c(Cl)c(Cl)c1,-0.645%
15,O=C(CCN1CC1)OCC(CO)(COC(=O)CCN1CC1)COC(=O)CCN1CC1,-0.173%
16,c1coc(-c2nc3ccccc3[nH]2)c1,-10.6%
17,CCOC(=O)/C=C(C)/C=C/C[C@@H](C)CCCC(C)C,-15.1%
18,C=C(C)CN(CC)c1c([N+](=O)[O-])cc(C(F)(F)F)cc1[N+](=O)[O-],-14.6%
19,CCN(CC)C(=O)[C@@H]1C=C2c3cccc4[nH]cc(c34)C[C@H]2N(C)C1,-9.84% [at 200 µM]
20,CCCCCCBr,-1.1%

# From PubChem BioAssay (Tox21)
